# In publication PMC4081100, “A DNA-binding-site landscape and regulatory network analysis for NAC transcription factors in Arabidopsis thaliana”:
# How the values were obtained:
# Assay in all cases: universal protein binding microarray (PBM); transcription factors of Arabidopsis thaliana; high values mean tight binding
# GST-ANAC092(1-176) = biological target: T1, GST-ANAC092(1-176) (Arabidopsis thaliana, UniProt Q9FKA0 1-176); conditions: protein: recombinant; tags: GST; chain copies: 2; dsDNA, one strand shown
# T1 sequence: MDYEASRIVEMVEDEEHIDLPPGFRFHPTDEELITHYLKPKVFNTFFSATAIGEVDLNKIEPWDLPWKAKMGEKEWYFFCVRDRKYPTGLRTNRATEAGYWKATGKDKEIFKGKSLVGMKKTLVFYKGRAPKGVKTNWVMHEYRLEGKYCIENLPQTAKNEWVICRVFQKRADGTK
# How it was run: (§1)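 For zinc-finger proteins, zinc acetate was added while GST-tagged NAC-domain, full-length or DNA-binding-domain proteins were induced in cells. Purification used glutathione–Sepharose 4B, and quantification used A280 or anti-GST western blot. Custom all-10-mer Agilent 4 × 180K arrays, made double-stranded by primer extension, each received a protein at 200 to 500 nM final in duplicate. Scoring covered gapped and ungapped 8-mers, with binding given as the normalised enrichment score (E-score).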
# GST-NTL6(1-168) = GST-NTL6(1-168) (Arabidopsis thaliana, UniProt Q9SCK6 1-168); conditions: protein: recombinant; tags: GST; chain copies: 2; dsDNA, one strand shown
# Chain of GST-NTL6(1-168) (Q9SCK6 1-168): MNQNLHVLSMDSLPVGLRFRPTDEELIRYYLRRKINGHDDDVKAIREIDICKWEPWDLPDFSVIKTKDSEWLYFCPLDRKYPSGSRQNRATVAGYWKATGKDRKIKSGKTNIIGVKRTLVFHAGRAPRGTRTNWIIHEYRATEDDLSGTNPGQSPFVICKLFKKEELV
# How it was run: as §1
# GST-ATAF1 NAC domain = biological target: T2, GST-ATAF1 NAC domain (Arabidopsis thaliana, UniProt Q39013 7-158); conditions: protein: recombinant; tags: GST; chain copies: 2; dsDNA, one strand shown
# T2 sequence: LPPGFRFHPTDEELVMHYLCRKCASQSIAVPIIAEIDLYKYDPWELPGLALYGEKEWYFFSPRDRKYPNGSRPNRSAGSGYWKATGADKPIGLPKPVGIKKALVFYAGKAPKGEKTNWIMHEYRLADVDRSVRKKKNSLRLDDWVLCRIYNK
# How it was run: as §1
# [1] = biological target: T3, GST-ANAC092(1-285) full length (Arabidopsis thaliana, UniProt Q9FKA0 1-285); conditions: protein: recombinant; tags: GST; chain copies: 2; dsDNA, one strand shown
# T3 sequence: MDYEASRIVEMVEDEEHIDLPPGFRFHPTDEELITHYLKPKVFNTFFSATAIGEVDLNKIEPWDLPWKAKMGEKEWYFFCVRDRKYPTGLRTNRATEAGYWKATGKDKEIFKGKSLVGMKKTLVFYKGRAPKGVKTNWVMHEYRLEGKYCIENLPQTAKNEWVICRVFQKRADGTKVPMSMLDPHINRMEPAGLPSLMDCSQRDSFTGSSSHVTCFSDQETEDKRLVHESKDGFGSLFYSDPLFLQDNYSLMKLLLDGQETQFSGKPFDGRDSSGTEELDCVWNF
# How it was run: as §1
# GST-NAP(1-166) = biological target: T4, GST-NAP(1-166) (Arabidopsis thaliana, UniProt O49255 1-166); conditions: protein: recombinant; tags: GST; chain copies: 2; dsDNA, one strand shown
# T4 sequence: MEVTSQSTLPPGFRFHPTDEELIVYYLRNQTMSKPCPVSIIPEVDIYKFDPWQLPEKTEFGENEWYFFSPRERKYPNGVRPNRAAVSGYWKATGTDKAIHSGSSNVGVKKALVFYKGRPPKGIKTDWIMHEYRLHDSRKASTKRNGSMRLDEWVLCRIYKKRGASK
# How it was run: as §1
# GST-NST2(1-184) = biological target: T5, GST-NST2(1-184) (Arabidopsis thaliana, UniProt Q9M274 1-184); conditions: protein: recombinant; tags: GST; chain copies: 2; dsDNA, one strand shown
# T5 sequence: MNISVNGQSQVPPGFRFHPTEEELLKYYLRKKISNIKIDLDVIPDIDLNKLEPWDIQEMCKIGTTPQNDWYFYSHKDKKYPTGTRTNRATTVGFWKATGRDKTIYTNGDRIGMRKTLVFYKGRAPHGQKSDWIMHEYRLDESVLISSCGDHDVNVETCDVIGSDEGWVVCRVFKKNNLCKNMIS
# How it was run: as §1
# GST-SND1(1-203) = biological target: T6, GST-SND1(1-203) (Arabidopsis thaliana, UniProt Q9LPI7 1-203); conditions: protein: recombinant; tags: GST; chain copies: 2; dsDNA, one strand shown
# T6 sequence: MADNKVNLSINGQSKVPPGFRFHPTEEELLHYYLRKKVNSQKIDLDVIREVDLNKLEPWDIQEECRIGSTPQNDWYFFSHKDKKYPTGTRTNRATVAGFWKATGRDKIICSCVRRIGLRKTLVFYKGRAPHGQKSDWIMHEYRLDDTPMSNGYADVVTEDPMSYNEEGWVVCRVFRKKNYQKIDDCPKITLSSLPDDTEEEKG
# How it was run: as §1
# GST-VND3 NAC domain = biological target: T7, GST-VND3 NAC domain (Arabidopsis thaliana, UniProt Q9FH59 12-162); conditions: protein: recombinant; tags: GST; chain copies: 2; dsDNA, one strand shown
# T7 sequence: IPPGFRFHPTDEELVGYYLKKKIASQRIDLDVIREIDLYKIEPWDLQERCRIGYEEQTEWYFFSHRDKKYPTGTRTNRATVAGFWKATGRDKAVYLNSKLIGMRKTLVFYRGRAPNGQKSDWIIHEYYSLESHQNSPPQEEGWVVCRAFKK
# How it was run: as §1
# GST-VND7 NAC domain = biological target: T8, GST-VND7 NAC domain (Arabidopsis thaliana, UniProt Q9C8W9 9-158); conditions: protein: recombinant; tags: GST; chain copies: 2; dsDNA, one strand shown
# T8 sequence: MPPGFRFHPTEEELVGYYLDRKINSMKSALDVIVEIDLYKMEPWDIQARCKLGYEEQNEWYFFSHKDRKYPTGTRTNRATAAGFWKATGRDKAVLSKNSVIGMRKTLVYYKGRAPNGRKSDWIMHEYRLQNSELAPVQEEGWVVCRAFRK
# How it was run: as §1
# GST-WRKY1(266-371) = GST-WRKY1(266-371) (Arabidopsis thaliana, UniProt Q9SI37 266-371); conditions: protein: recombinant; tags: GST; dsDNA, one strand shown
# Chain of GST-WRKY1(266-371) (Q9SI37 266-371): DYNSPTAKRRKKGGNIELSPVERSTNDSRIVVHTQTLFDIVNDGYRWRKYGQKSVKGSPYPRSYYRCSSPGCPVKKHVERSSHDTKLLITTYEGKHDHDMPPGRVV
# How it was run: as §1
# GST-ANAC019 NAC domain = biological target: T9, GST-ANAC019 NAC domain (Arabidopsis thaliana, UniProt Q9C932 14-162); conditions: protein: recombinant; tags: GST; chain copies: 2; dsDNA, one strand shown
# T9 sequence: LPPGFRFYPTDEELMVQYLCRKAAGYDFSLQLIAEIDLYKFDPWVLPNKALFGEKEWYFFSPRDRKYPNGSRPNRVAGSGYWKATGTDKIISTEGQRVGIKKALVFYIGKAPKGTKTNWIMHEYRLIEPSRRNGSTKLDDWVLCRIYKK
# How it was run: as §1
# GST-ANAC055(1-171) = biological target: T10, GST-ANAC055(1-171) (Arabidopsis thaliana, UniProt Q9LDY8 1-171); conditions: protein: recombinant; tags: GST; chain copies: 2; dsDNA, one strand shown
# T10 sequence: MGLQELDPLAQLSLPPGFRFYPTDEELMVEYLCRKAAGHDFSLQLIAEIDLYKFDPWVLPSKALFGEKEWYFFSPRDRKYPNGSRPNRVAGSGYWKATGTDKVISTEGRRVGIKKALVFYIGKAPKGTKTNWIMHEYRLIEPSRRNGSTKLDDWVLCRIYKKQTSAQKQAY
# How it was run: as §1
# GST-NTL8 NAC domain = biological target: T11, GST-NTL8 NAC domain (Arabidopsis thaliana, UniProt Q9XIN7 14-156); conditions: protein: recombinant; tags: GST; chain copies: 2; dsDNA, one strand shown
# T11 sequence: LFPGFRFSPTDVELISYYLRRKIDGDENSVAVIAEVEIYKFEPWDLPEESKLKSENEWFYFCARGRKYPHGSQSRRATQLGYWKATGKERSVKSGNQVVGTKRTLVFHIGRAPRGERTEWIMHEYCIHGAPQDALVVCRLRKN
# How it was run: as §1
Sequence,binding signal (GST-ANAC092(1-176)) [E-score],binding signal (GST-NTL6(1-168)) [E-score],binding signal (GST-ATAF1 NAC domain) [E-score],binding signal [1] [E-score],binding signal (GST-NAP(1-166)) [E-score],binding signal (GST-NST2(1-184)) [E-score],binding signal (GST-SND1(1-203)) [E-score],binding signal (GST-VND3 NAC domain) [E-score],binding signal (GST-VND7 NAC domain) [E-score],binding signal (GST-WRKY1(266-371)) [E-score],binding signal (GST-ANAC019 NAC domain) [E-score],binding signal (GST-ANAC055(1-171)) [E-score],binding signal (GST-NTL8 NAC domain) [E-score]
GTCGCGTA,0.307,0.0763,0.195,0.414,0.171,0.109,0.422,0.102,0.233,0.145,–,–,–
ATTACTTC,0.31,0.415,0.176,0.34,–,0.267,0.347,0.208,0.14,0.097,0.168,0.223,0.406
CTACGTCA,0.0986,–,0.166,0.318,0.148,0.31,0.452,0.144,0.176,0.137,0.133,0.129,–
GAGACGTA,0.194,–,0.411,0.331,0.396,0.236,0.322,0.418,0.413,0.0734,0.432,0.395,–
GTCACGCA,0.319,–,0.193,0.4,0.197,0.119,0.257,0.167,0.252,0.228,0.307,0.236,–
ATTACGTC,0.366,–,0.356,0.405,0.376,0.333,0.432,0.37,0.357,0.0595,0.329,0.353,–
GACGTAAA,0.355,–,0.365,0.399,0.311,0.333,0.431,0.329,0.204,0.0785,0.298,0.256,–
CTTGCGTC,0.337,–,0.0507,0.402,0.21,0.106,0.162,0.0748,0.058,0.0999,0.0715,0.0764,–
AGATTGAC,0.135,0.0646,0.0846,0.15,–,0.0869,0.179,0.0944,0.0768,0.457,–,0.0571,–
GACGCAAC,0.438,–,0.282,0.457,0.37,0.295,0.325,0.295,0.259,0.0608,0.294,0.293,–
GAAAGGAA,0.21,0.32,0.188,0.2,–,0.228,0.234,0.209,0.231,0.0968,0.134,0.168,0.422
ACACGTCA,0.484,–,0.382,0.487,0.431,0.316,0.352,0.395,0.447,0.251,0.436,0.402,–
ACGCAAGG,0.399,–,0.106,0.448,0.2,0.226,0.39,0.122,0.128,0.201,0.084,0.106,0.152
GATTGACC,0.141,–,–,0.14,–,–,0.0705,0.138,0.059,0.479,–,0.0576,–
GACGTCAA,0.16,–,0.0728,0.19,0.122,0.0988,0.139,0.126,0.0526,0.436,–,0.0759,–
TACACGCA,0.467,0.0803,0.369,0.463,0.375,0.363,0.385,0.404,0.385,–,0.415,0.382,–
TGACGTAA,0.449,–,0.407,0.441,0.389,0.385,0.482,0.406,0.392,0.178,0.368,0.364,0.0784
AGTTTGAC,–,0.0778,0.122,–,–,–,0.069,0.0521,0.095,0.48,0.068,0.118,–
